# Assay results reported in ChEMBL document CHEMBL3433997, “St. Jude Leishmania screening dataset” (2016).
# What was measured:
# Assay type in all cases: functional
# [1] = target: Solute carrier family 2, facilitated glucose transporter member 1 (Homo sapiens) (UniProt P11166); assay: ST_JUDE_LEISH: Cytotoxicity at 2uM final concentration against transgenic Leishmania Mexicana promastigotes LmGLUT1 that are glucose transport deficient and complemented with the human glucose transporter GLUT1. Activity is measured by DNA content using SYBR green in vitro
# [2] = target: Hexose transporter 1 (Plasmodium falciparum) (UniProt O97467); assay: ST_JUDE_LEISH: Cytotoxicity at 2uM final concentration against transgenic Leishmania Mexicana promastigotes LmPfHT that are glucose transport deficient and complemented with the Plasmodium falciparum hexose transporter. Activity is measured by DNA content using SYBR green in vitro
# [3] = target: Glucose transporter (Leishmania mexicana) (UniProt O61059); assay: ST_JUDE_LEISH: Cytotoxicity at 2uM final concentration against transgenic Leishmania Mexicana promastigotes LmGT2 that are glucose transport deficient and complemented with the L. Mexicana glucose transporter 2. Activity is measured by DNA content using SYBR green in vitro
# Solute carrier family 2, facilitated glucose transporter member 1 (Homo sapiens), sequence (P11166 whole entry): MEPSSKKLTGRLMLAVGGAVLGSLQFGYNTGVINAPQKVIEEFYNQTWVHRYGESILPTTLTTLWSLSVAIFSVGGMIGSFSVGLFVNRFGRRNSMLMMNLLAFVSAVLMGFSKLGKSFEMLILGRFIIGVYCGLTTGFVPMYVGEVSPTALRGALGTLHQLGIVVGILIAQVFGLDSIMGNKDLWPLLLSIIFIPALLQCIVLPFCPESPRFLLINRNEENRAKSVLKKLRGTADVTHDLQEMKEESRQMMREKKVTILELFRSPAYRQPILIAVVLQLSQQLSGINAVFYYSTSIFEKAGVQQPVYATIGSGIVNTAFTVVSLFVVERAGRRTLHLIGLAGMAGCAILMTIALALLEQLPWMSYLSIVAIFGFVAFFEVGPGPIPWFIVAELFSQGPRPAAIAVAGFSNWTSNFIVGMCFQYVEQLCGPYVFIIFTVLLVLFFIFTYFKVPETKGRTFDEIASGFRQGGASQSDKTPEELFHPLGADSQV
Compound,inhibition [1] [%],inhibition [2] [%],inhibition [3] [%]
O=c1c2sc(-c3ccc(Cl)cc3)cc2ncn1Cc1ccc(OCCN2CCCC2)c2ccccc12,4.34,2.61,1.85
CCS(=O)(=O)c1ccc(-c2cnc3[nH]cc(-c4ccc(N)cc4)c3c2)cc1,16.2,21.7,16.2
O=C(Nc1ccc(OC2CCN(Cc3ccc(F)cc3)C2)cc1)c1cccs1 (configuration not stated),-3.81,-1.65,-0.11
CC(C)(Oc1ccc(Cl)cc1)C(=O)NCCC1CCN(CCCCCNC(=O)/C=C/c2ccc(Cl)c(Cl)c2)CC1,6.53,7.08,2.35
Fc1ccc(CNc2nc(-c3ccc(F)c(C(F)(F)F)c3)n(-c3cccc(C(F)(F)F)c3)n2)cc1,4.39,5.8,3.42
Cc1ccc2c(=NN=Cc3cccc(Cl)c3)cc(C)[nH]c2c1,0.92,0.93,1.04
O=C(Nc1ccc(OC2CCN(Cc3ccsc3)C2)c(Cl)c1)c1ccc2ncccc2c1 (configuration not stated),-0.7,0.74,-0.92
COc1ccc2nccc([C@@H](O)CN3CCC(NC(=O)Cc4cc5ccccc5s4)CC3)c2c1,8.41,6.59,1.96
COc1cc(C)nc2ccc(NC(=O)c3cc(C(F)(F)F)cc(C(F)(F)F)c3)cc12,16.3,12.8,10.1
Cc1cc(N)c2cc(NC(=O)c3cc(C(F)(F)F)cc(C(F)(F)F)c3)ccc2n1,0.38,1.04,0.8
Cc1ccc(Cn2cnc(N3CC(C)NC(C)C3)cc2=O)cc1NC(=O)Nc1ccc(-c2ccccc2)cc1 (configuration not stated),-0.2,-0.46,-0.19
COc1ccc(CCc2ccc(-c3c(C)[nH]c(C)c(Cl)c3=O)cc2)cc1,2.55,3.51,1.05
COc1ccc(CCNC(=O)c2cnc3c(c2)nc(-c2c[nH]c(-c4ccccc4)n2)n3CCc2c[nH]cn2)cc1,1,-1.24,2.62
CCCN1CCN(c2ccccc2NS(=O)(=O)c2ccc(C(=O)Nc3ccc(Cl)cc3)cc2)CC1,2.67,3.32,-1.54
O=C(/C=C/c1ccc(Cl)c(Cl)c1)NCCCCCN1CCCC(CCCNC(=O)Nc2ccc(C(F)(F)F)cc2)C1 (configuration not stated),11.3,9.28,5.82
C[C@@H](Oc1cc(-n2cnc3ccc(OCC4CCN(S(C)(=O)=O)CC4)cc32)sc1C(N)=O)c1ccccc1C(F)(F)F,11.6,9.1,4.63
CCOc1ccccc1CCNC(C)Cc1ccc(C(=O)Nc2ccc(CC(C)NCCc3cccc(Cl)c3)cc2)cc1 (configuration not stated),28,34.1,3.04
O=C(O)c1cc(C(F)(F)F)co1,-2.13,-1.54,-0.54
O=S(=O)(ON=C1CCc2ccccc21)c1ccc(Cl)cc1,1.95,-0.07,3.35
NC(=O)COc1c(C2CCN(CCCCNC(=O)c3ccc(-c4ccc(Cl)cc4)c(O)c3)CC2)ccc2c1CCCC2,-0.69,2.57,2.53
Cc1cc(NC(=O)NCCN2CCC(NC(=O)c3ccc(F)cc3)CC2)c2ccccc2n1,-0.27,-0.3,-3.5
O=S(=O)(Nc1ccc(CCN2CCC(N3CCCCC3)CC2)cc1)c1ccc(Cl)cc1,1.32,2.6,2.94
COc1ccccc1C1CC(c2ccc(C)cc2)=NN1C(=O)c1ccccc1 (configuration not stated),8.25,8.06,5.66

Compound,inhibition [1] [%],inhibition [2] [%],inhibition [3] [%]
CC(C)CNCc1cccc(-c2ccc(CNc3ccc4ncccc4c3)cc2)c1,1.45,1.19,-0.62
O=C(Nc1ccc(C(F)(F)F)cc1)NC1CCN(c2ccnc3cc(Cl)ccc23)C1 (configuration not stated),3.59,3.27,0.73
CCCCN1CCN(Cc2cccc(NC(=O)c3ccc(Cl)c(Cl)c3)c2)CC1,13.4,10.1,10.5
Cc1cccc2nc(-c3cccc(-c4cccc(NC(=O)c5ccncc5)c4)c3)[nH]c12,3.32,3.01,4.27
Cc1cc2c(cc1C(F)(F)F)N(C(=O)Nc1cc(C(=O)NC3CCN(Cc4ccccc4)C3)cc(C(F)(F)F)c1)CC2 (configuration not stated),6.43,6.1,7.35
NCC1CCCN1Cc1ccc(-c2ccc(-c3nc4cc(F)ccc4[nH]3)cc2)cc1 (configuration not stated),8.49,5.64,4.54
O=C(NC1CC1)c1cnc(N2CCC(OCc3ccccc3)CC2)c(Cl)c1,1.59,3.18,-1.03
CC1CCN(C(=O)[C@H](Cc2c[nH]c3ccccc23)NS(=O)(=O)c2ccc(Cl)cc2)CC1,1.32,2.42,13.7
O=C(NCCCCN1CCC(c2ccc(C(F)(F)F)cc2C(F)(F)F)CC1)c1ccc(NC(=O)c2ccc(Cl)cc2)cc1,0.67,3.98,-1.54
Cc1cccc2nc(-c3ccc(-c4cccc(CNCc5cccc(N)c5)c4)s3)[nH]c12,2.48,1.7,2.35
CCC(C)NS(=O)(=O)c1ccc2nc(Nc3ccc(C)c(Cl)c3)n(C(C)C(C)C)c2c1 (configuration not stated),2.38,2.08,1.6
NC1=NC(c2ccccc2)(c2ccccn2)C(=O)N1CCCc1ccccc1 (configuration not stated),6.44,2.19,1.77
O=S(=O)(NCCN1CCCC1)c1ccc(-c2cccc(CNC3Cc4ccccc4C3)c2)cc1F,7.61,2.53,3.93
CC(=O)Nc1cccc(-c2cnc(N)c3cc(-c4ccc5c(c4)OCO5)ccc23)c1,7.5,7.74,5.76
CC(C)c1ccc(CN2CCC(CNC(=O)c3cc(-c4ccc(N(C)C)cc4)cs3)C2)cc1 (configuration not stated),2.27,3.51,2.27
Cc1cccc2nc(-c3cccc(-c4cccc(NC(=O)NCc5ccccc5)c4)c3)[nH]c12,3.73,5.29,-4.27
Cc1cccc2nc(-c3ccc(-c4cccc(NC(=O)NCc5ccc(F)cc5)c4)cc3)[nH]c12,3.38,4.77,3.65
c1ccc(COc2ccc(C3CCCCC3)cc2)nc1,0.38,2.32,2.1
O=C(Nc1cccc(-c2nn3ccccc3c2-c2ccnc(Nc3ccc(C(=O)N4CCOCC4)cc3)n2)c1)c1c(F)cccc1F,23.1,7.72,2.78
O=C(O)C[C@H](NC(=O)[C@@H]1CCCN1C(=O)c1cccc(-c2ccc(Cl)c(Cl)c2)c1)C(=O)O,1.31,0.14,1.61
CN(C)c1ccc(NC2=NC(N)=NC(C)(C)N2)cc1,0.38,1.5,0.7
OCCN1CCN(Cc2cccc(-c3ccc(-c4nc5cc(C(F)(F)F)ccc5[nH]4)s3)c2)CC1,2.38,-3.19,0.82
CN1CCCC(CN2CCN(Cc3ccc(-c4ccc(-c5nc6cc(F)ccc6[nH]5)cc4)cc3)CC2)C1 (configuration not stated),2.18,4.45,2.38

Compound,inhibition [1] [%],inhibition [2] [%],inhibition [3] [%]
COc1ccc(NC(=O)c2ccc(C=Cc3ccc(C(F)(F)F)cc3)cc2)cc1N1CCN(C)CC1,0.43,0.25,-0.41
COc1cc2nc(-c3ccccc3)nc(N3CCN(CC(=O)N4CCCC4)CC3)c2cc1OC,3.46,1.22,4.86
CC1(C)C2C=C(CN3CCC(NC(=O)Nc4ccc(Cl)c(Cl)c4)CC3)C1CC2 (configuration not stated),8.89,7.57,7.92
CC(C)CNCc1ccc(-c2cccc(CNC3CCN(Cc4ccccc4)CC3)c2)cc1,3.21,3.32,5.23
COc1nc2c(CCN3CC[C@H](NCc4cc(C#N)c5c(c4)OCCO5)[C@H](O)C3)ccnc2cc1F,14.4,18,3.29
C=CCN1C(=O)CN(S(=O)(=O)c2ccc(-n3nc(C)cc3C)cc2)C1=S,3.32,3.89,2.49
CC(C)NCc1ccc(-c2cccc(NC(=O)c3cccc(C#N)c3)c2)cc1,2.87,2.38,-2.27
CC1CN(S(=O)(=O)c2ccc(NC(=O)c3cc(-c4ccccc4O)n[nH]3)cc2)CC(C)O1 (configuration not stated),4.88,5.64,4.67
Cc1cccc2nc(-c3cccc(-c4ccc(CN5CCCC5CN)cc4)c3)[nH]c12 (configuration not stated),1.85,0.15,0.68
CN1CCC(C(=O)N(Cc2ccc(-c3ccc(CNCCc4ccc(S(C)(=O)=O)cc4)cn3)cc2)Cc2cccc(F)c2)CC1,1.69,0.58,0.97
O=C(Nc1cccc(-c2cccc(-c3nc4cc(C(F)(F)F)ccc4[nH]3)c2)c1)c1cccnc1,0.56,0.29,-1.51
COC(=O)c1ccccc1COc1ccc(CC2(NC(=O)[C@H](Nc3ccc(C#N)c4ccccc34)C(C)(C)C)CCCC2)cc1,4.44,4.29,2.22
CCCCN1CCCN(Cc2cccc(NC(=O)c3ccc(-c4ccccc4)cc3)c2)CC1,1.16,-2.15,-1.31
CN1CCN(CC(=O)Nc2ccc(-c3cccc(-c4nc5cc(C(F)(F)F)ccc5[nH]4)c3)cc2)CC1,0.66,1.68,-1.43
CC(C)=CC1C(C(=O)n2c(=N)[nH]c3ccccc32)C1(C)C (configuration not stated),9.13,7.8,5.36
Cc1cc(OCC2CCN(c3ccc(C(=O)NC4CC4)cn3)CC2)ccc1F,0.67,1.45,-6.22
CCCCOP(=O)(COc1ccc(CCN(CC(O)COc2cccc3[nH]c4ccccc4c23)CC(O)COc2cccc3[nH]c4ccccc4c23)cc1)C1CCCCC1 (configuration not stated),3.64,0.57,0.82
CC(CN(C)C)Oc1ccc2nc(-c3cccc(OCc4ccccc4)c3)[nH]c2c1C#N (configuration not stated),-1.18,0.94,0.08
O=C(Nc1ccc2c(c1)CCNCC2)c1ccc(-c2ccc(Cl)cc2)cc1,58.3,104,109
COc1ccc(NC(=O)c2ccc(Br)c(C)c2)cc1N1CCN(Cc2ccccc2)CC1,1.57,0.13,-0.04
COc1ccc2ncc(F)c(CCN3CCC(NCc4cc5c(cn4)OCCS5)CC3)c2c1,57.8,66.5,80.3
CN(C)CCN(C)Cc1ccc(-c2cccc(-c3nc4ccccc4[nH]3)c2)cc1,-0.63,1.04,0
O=C(N[C@@H](Cc1ccccc1)[C@H](O)CNCCC(F)(F)F)c1cccc(OCC2CC2)c1,-0.59,-0.22,0.56
